Source: PubChem BioAssay (NCI)
Compounds without any hit were thinned out: in the full panel of roughly 83,000, 20% have a hit.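 48-hour exposure, single concentration, 96-well plates; percent growth endpoint where 0 means no net growth. Active: below 10.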 Unmarked numbers belong to inactive results. Activity calls are given as the source filed them.

Key:
Assay in all cases: NCI-60 one-dose screen, 48 h (100 = growth as untreated, 0 = no growth, -100 = all killed)
Conditions in all cases: 10 µM
NCI-H23 lung = test system: NCI-H23 lung
NCI-H226 lung = test system: NCI-H226 lung
NCI-H322M lung = test system: NCI-H322M lung
HOP-62 NSCLC = test system: HOP-62 NSCLC
NCI-H460 lung = test system: NCI-H460 lung
HOP-92 NSCLC = test system: HOP-92 NSCLC
NCI-H522 lung = test system: NCI-H522 lung
A549/ATCC NSCLC = test system: A549/ATCC NSCLC
786-0 renal = test system: 786-0 renal
COLO 205 colon = test system: COLO 205 colon
DU-145 prostate = test system: DU-145 prostate
MALME-3M melanoma = test system: MALME-3M melanoma
MDA-MB-231 breast = test system: MDA-MB-231 breast
RXF 393 renal = test system: RXF 393 renal
SF-268 CNS = test system: SF-268 CNS
SF-295 CNS = test system: SF-295 CNS
SF-539 CNS = test system: SF-539 CNS
UACC-257 melanoma = test system: UACC-257 melanoma
M14 melanoma = test system: M14 melanoma

| Compound | growth (NCI-H23 lung) | growth (NCI-H226 lung) | growth (NCI-H322M lung) | growth (HOP-62 NSCLC) | growth (NCI-H460 lung) | growth (HOP-92 NSCLC) | growth (NCI-H522 lung) | growth (A549/ATCC NSCLC) | growth (786-0 renal) | growth (COLO 205 colon) | growth (DU-145 prostate) | growth (MALME-3M melanoma) | growth (MDA-MB-231 breast) | growth (RXF 393 renal) | growth (SF-268 CNS) | growth (SF-295 CNS) | growth (SF-539 CNS) | growth (UACC-257 melanoma) | growth (M14 melanoma) |
| --- | --- | --- | --- | --- | --- | --- | --- | --- | --- | --- | --- | --- | --- | --- | --- | --- | --- | --- | --- |
| C=C(C)[C@@H]1CC[C@]2(C)[C@H](CC=C3[C@@H]4CC(C)(C)CC[C@]4(C(=O)N4CCOCC4)CC[C@]32C)[C@@]1(C)CCCN | -82.2% (active) | -80.5% (active) | -98.9% (active) | -90.6% (active) | -77.5% (active) | -77.1% (active) | -91.6% (active) | -84.1% (active) | -79.3% (active) | -92.8% (active) | -93.1% (active) | -93.8% (active) | -91.4% (active) | -90.9% (active) | -76% (active) | -87.4% (active) | -98.6% (active) | -92.4% (active) | -80% (active) |
| Cc1ccc(/C=C(\C#N)n2nnc3c(F)cccc32)cc1 | 14.7% | 16.8% | 10.1% | 17.8% | 3.45% (active) | -4.81% (active) | 1.65% (active) | -3% (active) | 38.5% | -70.6% (active) | 13.9% | 34.7% | -18.1% (active) | -4.78% (active) | 24.3% | 16% | -27.9% (active) | 38.6% | 36.6% |
| O=S(=O)(c1ccc(Cl)cc1)c1nc(-c2ccccc2)oc1S(=O)(=O)c1ccc(Cl)cc1 | 78.9% | 87.5% | 101% | 91.3% | 98% | 85.7% | 88.1% | 94.2% | 94.9% | 102% | 97.2% | 91.8% | 76.9% | 7.97% (active) | 97.7% | 92.9% | 84.8% | 85.5% | 90.8% |
| CNC(=O)c1cccc(N2CCc3c2ccc(NC(=O)Nc2ccc(N4CCN(C)CC4)c(C(F)(F)F)c2)c3F)c1 | -85.6% (active) | 104% | -92% (active) | -80% (active) | -81% (active) | -83% (active) | -91.7% (active) | -86% (active) | -95.6% (active) | 92.7% | -76.2% (active) | -96.3% (active) | -94.8% (active) | -85.3% (active) | -62.7% (active) | -97.2% (active) | -100% (active) | -35% (active) | -93.3% (active) |
| C=C[C@H]1[C@H](O[C@@H]2OC(CO)[C@@H](O)[C@H](O)C2OC(=O)c2c(O)cc(O)cc2-c2cccc(O)c2)OC=C2C(=O)OCC[C@H]21 (some centres not stated) | 96.5% | 98.8% | 93.8% | 93.6% | 107% | 132% | 106% | 95.3% | 105% | 107% | 105% | 92.6% | 96.1% | 104% | 101% | 96.2% | 104% | 90.8% | 101% |
| Cc1cc(C)nc(SCC(=O)Nc2ccc(S(N)(=O)=O)cc2)n1 | 100% | 98.5% | 102% | 108% | 134% | 101% | 95.9% | 103% | 105% | 124% | 114% | 99.1% | 103% | 96% | 125% | 99.8% | 94.8% | 107% | 114% |
| O=C(Nc1ccc(OCC(=O)c2ccccc2)cc1)Nc1ccc(Cl)c(C(F)(F)F)c1 | 25.4% | 8.87% (active) | 28% | 27.9% | 18.4% | -14.5% (active) | -31.7% (active) | 25.4% | 21% | -3.64% (active) | 49.2% | 10.4% | 16.8% | -36.7% (active) | 18.9% | 13.2% | 12.1% | 7.84% (active) | 17.5% |
| C#CCNC(=O)[C@]12CCC(C)(C)C[C@H]1C1=CC[C@@H]3[C@@](C)(CCC#N)[C@H](C(=C)C)CC[C@@]3(C)[C@]1(C)CC2 | 58.2% | 76.5% | 77.1% | 68.5% | 66.9% | 26.4% | 64.5% | 40.1% | 74.6% | 68% | 91.4% | 75.9% | 39.6% | 66.8% | 86.2% | 38.2% | 83.4% | 54.4% | 76.3% |
